Experimental data published in PubChem BioAssay.
Activity calls are given as the source filed them. How the calls were made is not given here.

Each compound was assayed against Pantothenate synthetase (Mycobacterium tuberculosis (strain ATCC 25618 / H37Rv)) (UniProt P9WIL5) (assay: Recombinant Mtb pantothenate synthetase (PanC) inhibitors, coupled enzyme, confirmatory (AID 375;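 further: 0% = full reaction with vehicle and 100% = no enzyme background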)). Settings: coupled enzyme assay; at 10 µM, stronger effect = higher value.
Pantothenate synthetase (Mycobacterium tuberculosis (strain ATCC 25618 / H37Rv)), sequence (P9WIL5 whole entry, looked up): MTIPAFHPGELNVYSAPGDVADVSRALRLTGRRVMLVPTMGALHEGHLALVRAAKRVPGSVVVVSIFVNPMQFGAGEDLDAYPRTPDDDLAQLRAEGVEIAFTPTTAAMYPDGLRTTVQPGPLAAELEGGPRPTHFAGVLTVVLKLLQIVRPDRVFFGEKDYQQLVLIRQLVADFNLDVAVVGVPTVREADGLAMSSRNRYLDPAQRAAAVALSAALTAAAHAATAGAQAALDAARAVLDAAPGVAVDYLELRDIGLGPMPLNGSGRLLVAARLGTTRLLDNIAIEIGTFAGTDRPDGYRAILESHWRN

Row | SMILES | inhibition
1 | CC1=C(C#N)C(c2ccoc2)C(C(=O)OCc2ccccc2)=C(N)S1 (stereo not given) | 5% (inactive)
2 | CCc1ccc(NC(=O)CSc2nnc(Cc3cccn3C)n2-c2ccc(OC)cc2)cc1 | 0% (inactive)
3 | COc1ccccc1NC(=O)N1CCCC1C(=O)NC1CCCCC1 (stereo not given) | 0% (inactive)
4 | CCOc1ccc2[nH]c(=O)c(CN(Cc3ccccc3)C(=O)N3CCCC3)cc2c1 | 6% (inactive)
5 | c1ccc2c(c1)[nH]c1c(N3CCC4(CC3)OCCO4)ncnc12 | 0% (inactive)
6 | CCCCN(C)C(=O)c1cn(C)c2ccc(S(=O)(=O)N(C)C)cc2c1=O | 0% (inactive)
7 | CCn1c(C(Cc2ccccc2)NC(=O)COC)nc2ccccc21 (stereo not given) | 0% (inactive)
8 | CCOC(=O)c1cnn(-c2cc(C)c3cc(C)cc(C)c3n2)c1N | 0% (inactive)
9 | CC(=O)c1cccc(S(=O)(=O)NCC(c2ccco2)N2CCCCC2)c1 (stereo not given) | 0% (inactive)
10 | Cc1cc(Nc2ccc(C(=O)O)cc2)n2nc(C)nc2n1 | 7% (inactive)
11 | O=C(CCNS(=O)(=O)c1cccs1)Nc1ccccc1F | 3% (inactive)
12 | CCOC(=O)N1CCC(N2CC34C=CC(O3)C(C(=O)O)C4C2=O)CC1 (stereo not given) | 0% (inactive)
13 | CCC(C)N=C1SCC(C)(/C=N/O)S1 (stereo not given) | 0% (inactive)
14 | CCCCCCC(c1c(C)n(C)n(-c2ccccc2)c1=O)c1c(C)n(C)n(-c2ccccc2)c1=O | 0% (inactive)
15 | Cc1cc(=O)oc(C)c1C(=O)O | 0% (inactive)
16 | O=C(COc1ccc(Cl)cc1)NCc1nnc(SCC(=O)Nc2ccc3c(c2)OCCO3)o1 | 3% (inactive)
17 | CCOC(=O)N1CCN(C(=O)CSc2nnc(-c3cc(OC)cc(OC)c3)o2)CC1 | 0% (inactive)
18 | CC(=O)Nc1cc2c(nc1C)nc(C)n2Cc1ccc(Br)cc1 | 0% (inactive)
19 | O=C(c1ccco1)N1CCN(c2c(-c3ccccc3)c3cc(Cl)ccc3[nH]c2=O)CC1 | 5% (inactive)
20 | COc1ccc2c(-c3cccnc3)cc(=O)[nH]c2c1 | 6% (inactive)

Row | SMILES | inhibition
21 | COc1cc(NC(=O)c2cc(-n3cnnc3)ccc2Cl)cc(OC)c1 | 2% (inactive)
22 | Cc1ccc(-c2noc(-c3ccccc3C(=O)NCC3CCCO3)n2)cc1 (stereo not given) | 6% (inactive)
23 | COc1ccc(Cl)cc1NC(=O)CCN1CCN(c2ccccc2C)CC1 | 0% (inactive)
24 | COc1ccc2c(c1)C(C)=CC(C)(C)N2C(=O)C(C)N1C(=O)c2ccccc2C1=O (stereo not given) | 4% (inactive)
25 | CCOC(=O)c1[nH]c(C)c(C(=O)NCC2CCCO2)c1C (stereo not given) | 0% (inactive)
26 | COc1cccc(N2CCN(c3c4c(nc5ncnn35)CCC4)CC2)c1 | 0% (inactive)
27 | Oc1c(I)cc(I)c2cccnc12 | 2% (inactive)
28 | OCCNc1nc2ccc(Cl)cc2[nH]1 | 0% (inactive)
29 | O=c1oc2ccccc2c2nccnc12 | 0% (inactive)
30 | CCCCN(C)Cc1c(O)ccc2c(-c3ccccc3)cc(=O)oc12 | 1% (inactive)
31 | CCOC(=O)N1CCN(C(=O)CSc2cc(C)nc3c(-c4ccccc4OC)c(C)nn23)CC1 | 0% (inactive)
32 | c1ccc(OCCCn2nnc(-c3ccncc3)n2)cc1 | 3% (inactive)
33 | O=C1C2CC=CCC2C(=O)N1c1ccc(Cc2ccncc2)cc1 (stereo not given) | 0% (inactive)
34 | O=C(c1cc2ccccc2oc1=O)N1CCN(c2ccc(N3CCOCC3)nn2)CC1 | 0% (inactive)
35 | O=C(CSc1nnc(Cn2c(=O)sc3ccccc32)n1-c1ccccc1)NCC1CCCO1 (stereo not given) | 0% (inactive)
36 | CCOc1ccccc1C(=O)Nn1c(C2CCC2)nc2ccccc2c1=O | 0% (inactive)
37 | O=C(NCc1nnc(SCC(=O)N2CCC(Cc3ccccc3)CC2)o1)c1ccccc1F | 0% (inactive)
38 | CCOc1cc2[nH]c(=S)n(CC3CCCO3)c(=O)c2cc1OCC (stereo not given) | 9% (inactive)
39 | CN1C(=O)c2c(sc3c2CCCC3)NC1c1ccccc1O (stereo not given) | 0% (inactive)
40 | Cc1[nH]nc2c1C(=O)CC(C)(C)C2 | 0% (inactive)
